# Compound activity deposited in PubChem BioAssay by The Scripps Research Institute Molecular Screening Center.
# Nox1 inh – blocks human NADPH oxidase 1 activity; actives 0.81% (n = 16,000); HT29 cells, luminol chemiluminescence ROS; inhibition, % at 6.7 µM; Q9Y5S8; AID 1792
# OPRK1 antag MB – blocks the human kappa opioid receptor, Maybridge compounds | P41145 | OPRK1 cells, antagonist mode, fluorescence readout | inhibition, % at 9 µM | actives 0.4% (n = 16,000); in the data active = inhibition above about 50%
# Luminol counter – counter-screen for Nox1 inhibitors: inhibitors of luminol chemiluminescence; HRP/luminol/H2O2 chemiluminescence counterscreen; inhibition, % at 6.7 µM; actives 0.4% (n = 16,000); note: reference of the scale not given here
# PME-1 Maybridge – inhibitors of human PME-1 in Maybridge library; Q9Y570; recombinant PME-1, FP-Rh probe fluorescence polarization; inhibition, % at 9 µM; actives 0.5% (n = 16,000); in the data active = inhibition above about 30%
# Target sequence (Q9Y570 whole entry, looked up): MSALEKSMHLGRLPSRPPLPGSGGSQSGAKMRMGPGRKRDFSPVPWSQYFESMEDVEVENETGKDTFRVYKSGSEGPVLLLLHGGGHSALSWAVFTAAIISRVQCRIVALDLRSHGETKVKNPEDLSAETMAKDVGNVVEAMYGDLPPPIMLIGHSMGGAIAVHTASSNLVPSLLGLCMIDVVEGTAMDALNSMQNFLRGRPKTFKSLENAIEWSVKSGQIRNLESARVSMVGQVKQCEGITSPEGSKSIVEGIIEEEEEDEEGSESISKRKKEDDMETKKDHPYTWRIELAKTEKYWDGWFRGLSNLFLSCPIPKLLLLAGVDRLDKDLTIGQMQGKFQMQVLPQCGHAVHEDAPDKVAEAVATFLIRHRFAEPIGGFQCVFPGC
# A number is an active result; . = inactive. An excerpt weighted towards active compounds, which were near 2.2% of everything screened. Cut-off read from the data, not from the text of the source, unless noted: active = inhibition above about 75%; inactive = the rest.
SMILES,Nox1 inh,OPRK1 antag MB,Luminol counter,PME-1 Maybridge
O=[N+]([O-])c1cccc(-c2ccc(/C=N/NC(=S)NCc3ccco3)o2)c1,.,.,.,36.4
O=c1[nH]c2ccsc2c(=O)n1CCO,84,.,.,.
CC(=O)OC12CC3CC(C1)C(O)C(C3)C2 (centres undefined),.,.,.,.
Cc1ccc(NC(=O)C(=O)N/N=C/c2ccc3c(c2)OCO3)cc1C,.,.,.,.
Cc1ccc(Sc2ccc(C#N)cc2[N+](=O)[O-])cc1,.,.,.,.
O=C(CSCc1ccccc1)NC1Cc2ccccc2C1,.,.,.,.
O=[N+]([O-])c1ccc(-c2ccc(/C=N/NC(=S)Nc3cccc(F)c3)o2)cc1,.,151.8,.,.
O=C(Nc1ccc(Cl)cc1Cl)c1cc([N+](=O)[O-])cc2c1-c1ccc([N+](=O)[O-])cc1C2=O,100.7,52.7,.,.
CCOC(=O)c1c(C)noc1/C(C)=N/OC(=O)Nc1cccc(C(F)(F)F)c1,.,.,.,.
CCN(CC)c1ccc(NC(=O)c2c(F)cccc2F)c(N(CC)CC)n1,94,.,.,.
O=c1c2ccccc2oc2cc(O)ccc12,.,.,.,.
COc1ccc2cc(/C(C)=N/OC(=O)C(C)(C)C)ccc2c1,.,.,.,.
COc1cc(-c2n[nH]c(=S)n2C2CCCCC2)cc(OC)c1OC,.,.,87,.
FC(F)(F)COc1ccc(OCC(F)(F)F)c(-c2n[nH]c(=S)o2)c1,.,.,87,.
CCCCCCCCCCCC(=O)NN,.,.,.,.
CC(Oc1ccccc1-c1ccccc1)c1n[nH]c(=S)n1C (centres undefined),.,.,94,.
COc1cc(CCC(=O)NNC(=S)Nc2ccc(F)cc2)cc(OC)c1OC,.,.,91.5,.
CSc1nnc(NCc2cccc(Cl)c2)s1,.,.,.,.
COc1ccc(OCCNC(=O)c2ccc3nccnc3c2)cc1,.,.,.,.
Cc1c(Cc2c(Cl)cccc2Cl)c(=O)oc2cc(O)ccc12,.,.,.,33
Cc1ncc(CSc2nc3ccc(C(F)(F)F)cc3[nH]2)c(CO)c1O,.,.,88,.
COc1ccc(-c2n[nH]c(=S)n2-c2ccccc2Cl)cc1,.,.,.,.
Cc1cc(=O)n2c([nH]c3ccccc32)c1C#N,.,.,85,.
O=C(C1CCCO1)N1CCN(S(=O)(=O)c2cc(S(=O)(=O)c3ccccc3)cs2)CC1 (centres undefined),.,.,.,.
COC(=O)C(C(=O)OC)c1ccc(Cl)cc1[N+](=O)[O-],.,.,.,.
SMILES,Nox1 inh,OPRK1 antag MB,Luminol counter,PME-1 Maybridge
COc1cc(CN(C(=O)c2cccc([N+](=O)[O-])c2)c2cccc(F)c2)cc(OC)c1OC,.,.,.,.
Nc1ccccc1Sc1ccc(-c2cnc3ccccc3n2)cc1[N+](=O)[O-],.,.,98,.
CCOc1ccccc1Nc1n[nH]c(=S)s1,88,.,.,.
Cc1c2c(=O)n(C)ncc2c(-c2ccccc2)n1-c1ccc([N+](=O)[O-])cc1,.,.,.,.
CCOC(=O)CCc1ccc(Oc2c([N+](=O)[O-])cc(C(F)(F)F)cc2[N+](=O)[O-])cc1,.,.,.,.
Oc1ccccc1N=CC=Nc1ccccc1O,96,.,.,.
O=S(=O)(NCCSCc1c(F)cccc1Cl)c1cccc(C(F)(F)F)c1,.,.,.,.
O=C(NCc1c(Cl)cccc1Oc1ccccc1)Nc1ccc(F)cc1,.,.,.,.
CN(C)c1ccc(/C=N/Nc2c(Cl)cncc2Cl)cc1,102,.,.,.
CNC(=S)NNC(=O)c1ccccn1,87,.,.,.
COC(=O)c1cc(C)c(-c2ccc(-c3ccccc3F)cc2)s1,.,.,.,.
COc1ccc(NC(=O)c2nccnc2C(=O)O)c(N2CCOCC2)n1,.,.,.,.
Oc1c(Cl)c2nc3ccccc3nc2c2ccccc12,.,.,.,.
CCC(C)(C)OC(=O)c1cc([N+](=O)[O-])cc2c1-c1ccc([N+](=O)[O-])cc1C2=O,.,.,.,.
COc1cc(-c2nc(-c3ccccc3)c(-c3ccccc3)[nH]2)ccc1O,101,.,.,.
O=C1CS/C(=C/C(=O)c2cccs2)N1,.,.,.,.
CN(C)c1ccc(NC(=O)Nc2ccc(OCc3ccccc3)cc2)cc1,107.5,.,.,.
O=C(NNc1ncc(C(F)(F)F)cc1Cl)NC(=O)c1ccccc1Cl,.,.,.,.
NS(=O)(=O)c1ccc(NNC(=O)c2cccs2)cc1,.,.,.,.
O=S(=O)(Nc1ccc(N2CCCCC2)cc1)c1cc(S(=O)(=O)c2ccccc2)cs1,104,.,.,.
NS(=O)(=O)c1ccc(NNC(=O)c2c(F)cccc2Cl)cc1,80.7,.,.,.
CC1(C)N=c2ccc([N+](=O)[O-])cc2=N1,.,.,.,38
